In PubChem BioAssay (NCI) one finds growth data, which are given here for 40 compounds.

Compounds without any hit were thinned out: in the full panel of roughly 83,000, 20% have a hit.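 Each cell line was grown in a 96-well plate and treated with one concentration of compound for 48 hours. Values below 10 were considered active.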 Unmarked numbers belong to inactive results. Calls of active or inactive are those of the source.

This test deals with SNB-75 CNS. Description: NCI-60 one-dose screen, 48 h (100 = growth as untreated, 0 = no growth, -100 = all killed). The settings on record: 10 µM unless noted. As for the experimental part:
Growth inhibition of the SNB-75 human tumor cell line is measured as a screen for anti-cancer activity. Cells are grown in 96 well plates and exposed to the test compound for 48 hours. Compounds are tested at a single concentration, which is 10^-5 M for most compounds. The reported endpoint is percent growth (GI% or GIPRCNT), where numbers from 0 - 100% represent growth inhibition, and numbers from -100% - 0 represent cell death. For example, a value of 40 represents 60% growth inhibition. A value of 0 means no net growth occurred over the course of the experiment. A value of -40 indicates 40% of cells at the beginning of the experiment died by the end of the experiment. A value of -100 means all cells are dead at the end of the experiment.
NCI-60 Human Tumor Cell Lines Screen was performed using the standard one-dose NCI protocol, which is described in more detail at https://dtp.cancer.gov/discovery_development/nci-60/default.htm.
Compounds with GIPRCNT values below 10 were considered active. Activity score was based on GIPRCNT using the following formula: […]
Score is 0 for GIPRCNT values of 100 or above, 50 for GIPRCNT values of 0, and 100 for GIPRCNT values of -100.
Consider `COc1ccc(C(=O)/C=C/c2ccccn2)c(O)c1`, for which the growth was 78.1%.

For the compound `Cc1cc2c(C(C)C)c(O)c(O)c(C=NCc3ccoc3)c2c(O)c1-c1c(C)cc2c(C(C)C)c(O)c(O)c(C=NCc3ccco3)c2c1O`, the growth was 64.9%.

On to `CC(C)CSc1ncnc2nc[nH]c12`, for which the growth is 101%.

As to `Cc1ccc2c(c1)C(C)Cc1c(Cl)ncnc1N2C` (stereo not given), the growth was 50.3%.

In the case of `O=C(Nc1ccccc1)Nc1ccc(C(=O)/C=C/c2ccc(N3CCCC3)cc2)cc1`, the growth is 41%.

Take `CCN(CC)CCCC(C)Nc1ccnc2cc(Cl)c(SCc3ccccc3)cc12` (stereo not given): the growth is -86.2% (active).

Regarding `COc1cc(OC)cc(C(=O)Nc2cc(-c3cccnc3)nc(NCCCN3CCOCC3)n2)c1`, the growth is 109%.

Consider `C=CCCCCCCCCC(=O)OC(C)C`, for which the growth is 103%.

For the compound `C#CCNC(=O)CC[C@]1(C)[C@H]2CC[C@@H]3[C@@H]([C@@](C)(O)CCC=C(C)C)CC[C@@]3(C)[C@]2(C)CC[C@H]1C(=C)C`, the growth was -19% [100 µM] (active).

As to `O=C(N/N=C1\c2ccccc2-c2cccc(C(=O)O)c21)c1ccc(O)cc1`, the growth is 74%.

Turning to `CNc1cc(C(=O)O)nc(NC)n1`, the growth is 90.9%.

With `Cc1ccc(-c2cc(O)c(-c3ccc(C)cc3C)cc2O)c(C)c1`, the growth is 45.9%.

Take `CCOC(=O)Nc1ccc2c(c1)/C(=N\NC(=S)NC)c1ccccc1-2`: the growth is 96.2%.

Take `CSc1cccc([N+](=O)[O-])c1`: the growth is 115%.

On to `Cc1ccc(S(=O)(=O)n2cc(C(=O)C(=O)N3CCCCC3)c3ccccc32)cc1`, for which the growth was 73.8%.

In the case of `COc1cc(NCc2ccccc2O)c2ncccc2c1`, the growth was 64.5%.

With `O=S(=O)(NCCNc1nccc(-c2c(-c3cccc(F)c3)nc3occn23)n1)c1ccc(C(F)(F)F)cc1`, the growth was 59.6%.

For the compound `CCCCCC1CCCCN1C(=O)OCCCC` (stereo not given), the growth is 81.4%.

Regarding `C=C(C)[C@@H]1CC[C@]2(C(=O)O)CC[C@]3(C)[C@H](CC[C@@H]4[C@@]5(C)C/C(=C/c6ccco6)C(=O)C(C)(C)[C@@H]5CC[C@]43C)[C@@H]12`, the growth was -70.3% [100 µM] (active).

Consider `CC1=C/C(=C(\c2cc(C)c(O)c(C(=O)O)c2)c2c(Cl)cccc2Cl)C=C(C(=O)O)C1=O`, for which the growth was 90.3%.

In the case of `Nc1nc(Nc2ccccc2)c2ncn(Cc3cc4c(cc3Br)OCO4)c2n1`, the growth is 18.8%.

As for `Cc1ccc(-c2cc(-c3ccc(C)cc3)nc(NCCNc3ccnc4cc(Cl)ccc34)n2)cc1`, the growth was -30.2% (active).

Take `CCOC(=O)c1cc(C(=O)c2ccc(OC)c(OC)c2)n2ccc(-c3ccccn3)cc12`: the growth is 24.1%.

In the case of `CC1=CC[C@@H]2C(C)(C)C(=O)CC[C@@]2(C)[C@@H]1COc1ccc2ccc(=O)oc2c1`, the growth is 76.6%.

On to `ClC1=C(Cl)C(Cl)=C(Cl)C1=Cc1ccccc1`, for which the growth is -77% (active).

On to `CCOC(=O)c1nn(C2CCCCO2)c2ccc(NC(=O)Cn3nnc4ccccc43)cc12` (stereo not given), for which the growth is 78.6%.

With `O=C(NCCCNC(=O)OCc1ccc2cccc(O)c2n1)OCc1ccc2cccc(O)c2n1`, the growth is 28.4%.

Consider `CCCc1cc2cc(-n3nc(C)c4c3CC(C)(C)CC4=O)cc(NC3CCSCC3)c2c(=O)[nH]1`, for which the growth is 102%.

With `COc1ccc2nc3c(cc2c1)C(=O)CC(c1ccccc1)C3` (stereo not given), the growth is -9.09% (active).

Consider `Cn1cc(-c2noc(-c3cn(C)c4ncc(Br)cc34)n2)c2cc(Cl)ccc21`, for which the growth is 56.2%.

Turning to `O=C1Nc2ccccc2/C1=C/C(=O)c1ccc(N2CCOCC2)cc1`, the growth is 90.5%.

For `Nn1c(Nc2ccc(S(=O)(=O)Nc3ncccn3)cc2)nnc(/C=C/c2c(O)ccc3ccccc23)c1=O`, the growth is 92.2%.

For `[2H]C1([2H])CCN(C(=O)C2CC2)c2cc(NS(=O)(=O)c3ccc(-c4cccc(C(N)=O)c4)cc3)ccc21`, the growth is 11.3%.

As for `Cn1cc(-c2nnc(-c3cn(C)c4ncc(Br)cc34)s2)c2cc(Br)ccc21`, the growth was 64.3%.

For `CCOc1ccc(S(=O)(=O)Nc2ccc3c(c2)N(S(=O)(=O)CC)CCC3)cc1`, the growth is 64.8%.

Consider `O=C(NCCCNC(=O)OCc1ccc2c(Br)cc(Br)c(O)c2n1)OCc1ccc2c(Br)cc(Br)c(O)c2n1`, for which the growth was -87.6% (active).

In the case of `N#C/C(C(=O)c1ccccc1)=C1/C(=O)Nc2ccc(F)cc21`, the growth is 78.3%.

`Cc1ccc(-c2cc(-c3ccc(C)cc3)nc(N3CCN(CCNc4ccnc5cc(Cl)ccc45)CC3)n2)cc1`: the growth is -21.1% (active).

Turning to `c1ccc(-c2n[nH]c(-c3ccccn3)n2)nc1`, the growth is 101%.

In the case of `C=C(C)[C@@H]1CC[C@]2(C(=O)OC)CC[C@]3(C)[C@H](CC[C@@H]4[C@@]5(C)CC/C(=N\OCCC(=NCCC#N)NOCCC#N)C(C)(C)[C@@H]5CC[C@]43C)[C@@H]12`, the growth is 18.4% [100 µM].
